1 compound from PubChem BioAssay (NCATS) can be followed below.

The nature of test [1]: qHTS assay for environmental chemicals that activate the Aryl hydrocarbon Receptor (AhR) signaling pathway (AID 651777). Also: % of control where 0% means no effect; nearly all actives have a fitted effect of over 15% in size. The following applies: 1A2-DRE human hepatoma cells, luciferase, 24 h; activation: hits give high values. Put shortly:
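Luminescence read-out: One-Glo added for 30 min at RT after 24 hr compound treatment (37 C, 5% CO2) of human hepatoma cells expressing a DRE/CYP1A2 promoter–luciferase reporter; increased signal indicates AhR activation.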

The target in test [2] is Peroxisome proliferator-activated receptor alpha (Homo sapiens) (UniProt Q07869). Kind of test: qHTS assay for small molecule agonists of the peroxisome proliferator-activated receptor alpha (PPARalpha) signaling pathway (AID 651778). Also: % of control where 0% means no effect. The following applies: PathHunter PPARalpha complementation, chemiluminescence, 6 h; hits give high values. Put shortly:
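Cells plated at 2,000/well and held overnight at 37 C, 5% CO2, then compound added by pin tool for 6 hr; after PathHunter detection reagent and 60 min at room temperature, chemiluminescence from enzyme complementation was read.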

In test [3] the target is Nuclear receptor ROR-gamma (Homo sapiens) (UniProt P51449). Kind of test: qHTS assay for small molecule antagonists of the retinoid-related orphan receptor gamma (ROR-gamma) signaling pathway (AID 651802).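 Also: CHO cells with doxycycline-induced ROR-gamma expression; luciferase reporter luminescence driven by ROR response element; series mostly up to about 92 µM; % is scaled to controls: 0 for no effect and ±100 for the full control effect; nearly all actives have a fitted effect of over 60% in size.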 Put shortly: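 Luciferase read-out: ONE-Glo luminescence after 30 min at room temperature, following 16hr doxycycline induction at 37C, 5% CO2 of CHO cells with TET-inducible ROR and RORE-LUC reporter; decreased luminescence = reduced reporter activity.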
Nuclear receptor ROR-gamma (Homo sapiens), sequence (P51449 whole entry, looked up): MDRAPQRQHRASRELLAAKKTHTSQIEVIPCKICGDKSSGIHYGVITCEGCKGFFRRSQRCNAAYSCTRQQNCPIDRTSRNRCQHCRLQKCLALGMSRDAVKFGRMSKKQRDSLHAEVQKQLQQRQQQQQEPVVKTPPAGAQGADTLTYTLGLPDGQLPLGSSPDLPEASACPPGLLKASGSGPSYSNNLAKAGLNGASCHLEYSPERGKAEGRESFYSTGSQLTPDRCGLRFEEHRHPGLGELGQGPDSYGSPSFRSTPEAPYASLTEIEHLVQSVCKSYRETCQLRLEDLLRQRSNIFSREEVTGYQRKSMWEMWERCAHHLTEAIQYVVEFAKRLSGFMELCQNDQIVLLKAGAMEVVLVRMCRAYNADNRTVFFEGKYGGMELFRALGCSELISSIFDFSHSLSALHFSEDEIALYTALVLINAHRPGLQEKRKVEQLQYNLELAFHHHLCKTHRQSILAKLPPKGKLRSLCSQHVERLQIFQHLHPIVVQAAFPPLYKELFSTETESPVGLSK

Test [4] can be described thus: qHTS assay for small molecule agonists of the antioxidant response element (ARE) signaling pathway measured by Nrf2-dependant transcriptional activity (AID 720636; active = well fitted curve in the direction sought with a large enough effect in the repeat runs; an effect the other way counts as inactive or inconclusive; also: % of control where 0% means no effect). Put shortly:
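HepG2 ARE-luc reporter line, 1% dialyzed FBS; 6 hr attachment at 37 C, compound pinned in, 16 hr at 37 C/5% CO2; ONE-Glo, 30 min RT, luminescence read.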

Test [5] is described as follows: qHTS assay for small molecule antagonists of the retinoid-related orphan receptor gamma (ROR-gamma) signaling pathway - cell viability counter screen (AID 720652; active = well fitted curve in the direction sought with a large enough effect in the repeat runs; an effect the other way counts as inactive or inconclusive;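 also: CHO reporter cells with doxycycline-induced ROR-gamma expression; series mostly up to about 92 µM; compound exposure lasted 16 hr before ATP read; % is scaled to controls: 0 for no effect and ±100 for the full control effect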). A digest of the protocol:
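CHO RORE-LUC/TET-ROR line, 1,000 cells/well, 37 C 5% CO2 5 hr; cpd or DMSO + doxycycline induction, 16 hr. CellTiter-Glo, 30 min RT, luminescence = ATP content.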

Test [6] can be described thus: qHTS assay for small molecule agonists of the antioxidant response element (ARE) signaling pathway measured by Nrf2-dependant transcriptional activity - cell viability counter screen (AID 720653; active = well fitted curve in the direction sought with a large enough effect in the repeat runs; an effect the other way counts as inactive or inconclusive; also: % is scaled to controls: 0 for no effect and ±100 for the full control effect). The following applies: ARE-bla HepG2 viability, CellTiter-Glo ATP luminescence, 16 h; hits give low values. Put shortly: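 ARE-bla HepG2 cells (2,000/well) rested 5 hrs at 37C/5% CO2, then exposed to compounds in DMSO for 16 hrs. Viability was read in the same wells as intracellular ATP by luminescence, 30 min at room temperature after reagent addition.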

Test [7] in a line: qHTS assay for cell viability of HEK293 cells (AID 743288). Also: % is scaled to controls: 0 for no effect and ±100 for the full control effect; nearly all actives have a fitted effect of over 50% in size. The following applies: ATP luminescence (CellTiter-Glo), 18 h; max response: hits give low values. A digest of the protocol:
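Steps: plate 2,000 parental HEK293 cells per well; incubate ≥5 h, 37 C; add compounds in DMSO; incubate 18 h, 37 C; add CellTiter-Glo; wait 30 min at room temperature; read luminescence.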

Test [8] in a line: qHTS assay for cell viability of the p53RE-bla HCT-116 cell line (AID 743292). Also: % is scaled to controls: 0 for no effect and ±100 for the full control effect; nearly all actives have a fitted effect of over 55% in size. Put shortly:
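Luminescent ATP quantitation (CellTiter-Glo) served as the viability read-out; reagent was added after 16 h compound exposure at 37 C and read after 30 min at room temperature. Cells: p53RE-bla HCT-116, 4,000 per well.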

The target in test [9] is Nuclear receptor subfamily 1 group I member 3 (Homo sapiens) (UniProt Q14994). Kind of test: Primary qHTS for antagonist of constitutive androstane receptor (CAR) against the NCATS DSHEA and TCM libraries (AID 1794836). Also: series mostly up to about 40 µM. Put shortly:
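HepG2 cells stably carrying hCAR and a CYP2B6 luciferase reporter (2,500 cells/well) attached for 5 h, then received compounds with 48 uM CITCO for 24 h at 37C. ONE-Glo luminescence read antagonism; CellTiter-Fluor (405/540 nm) gave viability.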

The nature of test [10]: Viability counterscreen for antagonist of constitutive androstane receptor (CAR) against the NCATS DSHEA and TCM libraries (AID 1794837).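 Also: compound exposure lasted 24 h before viability reading; 0% is about no effect.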 A digest of the protocol:
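HepG2-CYP2B6-hCAR cells, 2,500/well, were exposed 24 hr at 37C to substances together with 48 uM CITCO (final). Viability was read as CellTiter-Fluor fluorescence (Ex/Em 405/540 nm) after 1 hr.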

The nature of test [11]: HepG2 viability counterscreen (readout 2: ATP content) against the NCATS DSHEA and TCM libraries (AID 1794840). Also: 0% is about no effect. A digest of the protocol: (§1)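 HepG2 cells, 1,000/well, attached ~4 h, then exposed ~24 h at 37C to substances. Protease activity read by fluorescence of 25 uM GF-AFC (Ex/Em 380/510 nm) after 30 min; ATP then by CellTiter-Glo luminescence.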
Test [12] can be described thus: HepG2 viability counterscreen (readout 1: protease activity) against the NCATS DSHEA and TCM libraries (AID 1794841).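 Also: cells exposed to compounds for about 24 h before the protease read; 0% is about no effect.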 A digest of the protocol:
as §1

Test [13] concerns the target Cytochrome P450 3A4 (Homo sapiens) (UniProt P08684). Description: qHTS for inhibitors of CYP3A4 against the NCATS DSHEA and TCM libraries (AID 1919971).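 Also: % is scaled to controls: 0 for no effect and ±100 for the full control effect; inhibition lowers luminescence from luciferin made by CYP3A4.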 A digest of the protocol:
(§2)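 Substances were tested against enzyme with a pro-luciferin substrate; minus-enzyme wells served as background. After NADPH-initiated oxidation (30-45 min, RT), light was generated with P450-Glo reagent.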

Test [14] deals with Cytochrome P450 2D6 (Homo sapiens) (UniProt P10635). Kind of test: qHTS for inhibitors of CYP2D6 against the NCATS DSHEA and TCM libraries (AID 1919972). Also: % is scaled to controls: 0 for no effect and ±100 for the full control effect. A digest of the protocol:
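qHTS, concentration–response format with most substances from 19.5 nM. CYP2D6 + pro-luciferin substrate, 15 min with compound, then 1x NADPH regen, 30–45 min RT dark. Glo detection 30 min, luminescence. Quinidine control.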

For test [15], the target named is Cytochrome P450 2C9 (Homo sapiens) (UniProt P11712). Kind of test: qHTS for inhibitors of CYP2C9 against the NCATS DSHEA and TCM libraries (AID 1919973).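 Also: luminogenic pro-luciferin CYP2C9 substrate turned into luciferin with NADPH regeneration; series mostly up to about 34 µM; % is scaled to controls: 0 for no effect and ±100 for the full control effect.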 A digest of the protocol: as §2
Cytochrome P450 2C9 (Homo sapiens), sequence (P11712 whole entry, looked up): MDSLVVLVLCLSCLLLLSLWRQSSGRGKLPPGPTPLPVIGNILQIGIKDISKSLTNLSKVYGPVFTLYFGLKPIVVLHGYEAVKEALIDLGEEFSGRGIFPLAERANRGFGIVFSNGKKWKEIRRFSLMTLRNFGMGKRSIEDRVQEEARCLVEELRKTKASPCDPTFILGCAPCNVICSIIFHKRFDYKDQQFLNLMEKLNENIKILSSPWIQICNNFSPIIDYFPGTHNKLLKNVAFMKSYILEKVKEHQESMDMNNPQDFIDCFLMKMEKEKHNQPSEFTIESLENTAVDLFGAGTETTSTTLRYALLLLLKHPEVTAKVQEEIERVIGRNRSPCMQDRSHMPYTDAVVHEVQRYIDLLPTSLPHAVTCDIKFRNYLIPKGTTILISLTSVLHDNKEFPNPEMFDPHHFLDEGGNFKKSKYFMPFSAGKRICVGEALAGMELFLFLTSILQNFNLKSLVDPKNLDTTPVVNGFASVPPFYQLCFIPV
The target in test [16] is Cytochrome P450 2C19 (Homo sapiens) (UniProt P33261). Kind of test: qHTS for inhibitors of CYP2C19 against the NCATS DSHEA and TCM libraries (AID 1919974).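 Also: luminescence from luciferin released by CYP2C19 oxidation of a pro-luciferin substrate; potency is read from the fitted curve at half-maximal effect.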 Put shortly:
as §2

A short description of test [17]: KB-3-1 P-gp reporter qHTS against the NCATS DSHEA and TCM libraries (AID 1919975). Also: 0% is about no effect. A digest of the protocol: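 Parental KB-3-1 cells, 500 cells/well, in DMEM with 10% FBS, exposed 72 h at 37 C to compounds in concentration-response. Viability read by CellTiter-Glo luminescence after 30 min at room temperature.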
The nature of test [18]: KB-8-5-11 P-gp reporter qHTS against the NCATS DSHEA and TCM libraries (AID 1919977). Also: 0% is about no effect. A digest of the protocol:
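P-gp-overexpressing KB-8-5-11 cells were screened in colchicine-free medium at 500 cells/well, as a titration series. Cells were exposed for 72 h at 37C. Viability was read by CellTiter-Glo luminescence after 30 min at room temperature.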

The nature of test [19]: qHTS Counterscreen for compound interference against the NCATS DSHEA and TCM libraries (AID 1919978).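 Also: compounds preincubated with 1 µM D-luciferin or buffer before detection reagent; % of control where 0% means no effect.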 To be noted: firefly luciferase detection reagent interference, luminescence. Put shortly:
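Firefly luciferase detection reagent was added after compounds (19.5 nM–39.8 uM final) had been incubated 15 min at room temperature with 1 uM D-luciferin or with 100 mM phosphate buffer alone. Luminescence was read after 30 min at room temperature.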

Test [20] can be described thus: Dual reporter qHTS for agonist of Pregnane X Receptor (hPXR) against the NCATS DSHEA and TCM libraries: Fluorescence readout (AID 1920058). Also: 0% is about no effect. A digest of the protocol: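 Fluorescence read-out for cell viability: CellTiter-Fluor, 1 h at 37 °C, Ex/Em 405/540 nm. This followed ~24 h treatment of hPXR-Luc HepG2 cells with substances in agonist mode.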
Test [21] addresses Nuclear receptor subfamily 1 group I member 2 (Homo sapiens) (UniProt O75469). Kind of test: Dual reporter qHTS for agonist of Pregnane X Receptor (hPXR) against the NCATS DSHEA and TCM libraries: Luminescence readout (AID 1920059). Also: 0% is about no effect. A digest of the protocol: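 hPXR-LucHepG2 cells in phenol red-free DMEM with 5% charcoal-stripped FBS, 2000 cells/well, attached 5 h, then exposed 24 h at 37C to compounds; rifampicin as positive agonist control (2.8 nM–92 uM). Luciferase luminescence read.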

The target is the same in test [22]. Description: Dual reporter qHTS for antagonist of Pregnane X Receptor (hPXR) against the NCATS DSHEA and TCM libraries: Luminescence Readout (AID 1920060).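 Also: HepG2 cells carrying hPXR luciferase reporter stimulated with rifampicin at 2 µM; 0% is about no effect.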 Put shortly:
(§3)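 Antagonist mode: rifampicin 2 uM final co-added with compounds to hPXR-LucHepG2 cells for 24 h at 37C. Viability by CellTiter-Fluor, Ex/Em 405/540 nm, 1 h; reporter by ONE-Glo luminescence.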

Test [23] in a line: Dual reporter qHTS for antagonist of Pregnane X Receptor (hPXR) against the NCATS DSHEA and TCM libraries: Fluorescence Readout (AID 1920061). Also: 0% is about no effect. A digest of the protocol:
as §3

Test [24] addresses Nuclear receptor subfamily 1 group I member 2 (Rattus norvegicus) (UniProt Q9R1A7). Kind of test: qHTS assay for small molecule activators of the rat pregnane X receptor (rPXR) signaling pathway (AID 651751; call rule not given here; also: 0% is about no effect). The following applies: rPXR reporter cells, luciferase (One-Glo), 24 h.

Values without a mark were called inactive. Records with an inconclusive call do not appear. Calls of active or inactive are those of the source. Unless noted, calls follow the shape of the dose curve; as a rule, active = well fitted curve in the direction sought with a large enough effect; inconclusive = small, poorly fitted or top-dose-only effect, or another doubt; inactive = no such curve, though single readings can be large; an effect the other way counts as inactive or inconclusive.

Nuclear receptor subfamily 1 group I member 2 (Homo sapiens), sequence (O75469 whole entry, looked up): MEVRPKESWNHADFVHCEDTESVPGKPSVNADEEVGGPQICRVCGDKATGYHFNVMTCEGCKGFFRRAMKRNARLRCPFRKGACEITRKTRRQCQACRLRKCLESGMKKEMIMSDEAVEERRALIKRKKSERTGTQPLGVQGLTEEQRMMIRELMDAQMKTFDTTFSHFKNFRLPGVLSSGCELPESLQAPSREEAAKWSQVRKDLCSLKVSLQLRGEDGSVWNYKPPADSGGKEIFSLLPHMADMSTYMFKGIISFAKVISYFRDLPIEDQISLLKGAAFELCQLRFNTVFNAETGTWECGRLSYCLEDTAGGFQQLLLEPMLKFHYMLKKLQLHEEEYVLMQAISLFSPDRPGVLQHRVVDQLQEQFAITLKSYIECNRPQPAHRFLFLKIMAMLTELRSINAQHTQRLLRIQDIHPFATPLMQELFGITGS
Cytochrome P450 3A4 (Homo sapiens), sequence (P08684 whole entry, looked up): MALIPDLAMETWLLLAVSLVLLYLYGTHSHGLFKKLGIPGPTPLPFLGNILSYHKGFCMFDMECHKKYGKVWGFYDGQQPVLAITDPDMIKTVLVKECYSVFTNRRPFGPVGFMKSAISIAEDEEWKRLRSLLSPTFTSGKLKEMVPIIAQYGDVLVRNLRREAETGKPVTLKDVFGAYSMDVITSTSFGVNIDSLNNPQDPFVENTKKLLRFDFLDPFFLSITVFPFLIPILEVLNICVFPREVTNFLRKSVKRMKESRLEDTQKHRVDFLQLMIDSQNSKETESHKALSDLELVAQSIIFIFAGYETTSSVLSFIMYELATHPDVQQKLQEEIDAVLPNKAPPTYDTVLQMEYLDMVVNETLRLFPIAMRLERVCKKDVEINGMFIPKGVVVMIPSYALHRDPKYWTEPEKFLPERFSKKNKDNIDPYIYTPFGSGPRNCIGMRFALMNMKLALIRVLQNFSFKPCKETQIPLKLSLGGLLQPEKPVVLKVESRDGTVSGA
Cytochrome P450 2C19 (Homo sapiens), sequence (P33261 whole entry, looked up): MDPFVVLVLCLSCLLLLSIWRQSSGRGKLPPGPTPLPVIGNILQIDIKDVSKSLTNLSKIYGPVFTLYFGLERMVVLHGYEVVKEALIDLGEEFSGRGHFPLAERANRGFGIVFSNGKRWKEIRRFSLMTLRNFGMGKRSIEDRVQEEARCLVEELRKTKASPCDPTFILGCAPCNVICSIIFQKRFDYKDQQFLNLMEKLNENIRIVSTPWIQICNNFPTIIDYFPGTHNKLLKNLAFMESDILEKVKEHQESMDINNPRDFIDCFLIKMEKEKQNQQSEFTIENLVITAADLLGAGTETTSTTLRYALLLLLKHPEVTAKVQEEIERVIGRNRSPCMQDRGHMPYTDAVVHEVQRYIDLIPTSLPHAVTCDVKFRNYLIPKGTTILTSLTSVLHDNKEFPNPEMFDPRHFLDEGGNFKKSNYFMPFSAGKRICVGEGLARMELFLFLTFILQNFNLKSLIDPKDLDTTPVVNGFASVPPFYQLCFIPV
Cytochrome P450 2D6 (Homo sapiens), sequence (P10635 whole entry, looked up): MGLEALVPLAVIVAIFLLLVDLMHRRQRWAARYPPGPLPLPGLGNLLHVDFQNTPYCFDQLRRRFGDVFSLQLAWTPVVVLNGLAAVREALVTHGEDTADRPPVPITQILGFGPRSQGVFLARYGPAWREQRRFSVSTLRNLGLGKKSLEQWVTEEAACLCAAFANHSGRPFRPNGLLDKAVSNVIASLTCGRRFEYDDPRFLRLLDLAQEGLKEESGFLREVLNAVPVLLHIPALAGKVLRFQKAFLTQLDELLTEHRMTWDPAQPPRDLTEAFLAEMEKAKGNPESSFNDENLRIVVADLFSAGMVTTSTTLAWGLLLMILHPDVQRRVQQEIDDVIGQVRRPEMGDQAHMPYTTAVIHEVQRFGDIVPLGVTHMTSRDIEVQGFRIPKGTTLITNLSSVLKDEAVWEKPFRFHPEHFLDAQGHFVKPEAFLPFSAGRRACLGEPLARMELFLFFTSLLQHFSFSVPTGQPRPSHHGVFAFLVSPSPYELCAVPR
Peroxisome proliferator-activated receptor alpha (Homo sapiens), sequence (Q07869 whole entry, looked up): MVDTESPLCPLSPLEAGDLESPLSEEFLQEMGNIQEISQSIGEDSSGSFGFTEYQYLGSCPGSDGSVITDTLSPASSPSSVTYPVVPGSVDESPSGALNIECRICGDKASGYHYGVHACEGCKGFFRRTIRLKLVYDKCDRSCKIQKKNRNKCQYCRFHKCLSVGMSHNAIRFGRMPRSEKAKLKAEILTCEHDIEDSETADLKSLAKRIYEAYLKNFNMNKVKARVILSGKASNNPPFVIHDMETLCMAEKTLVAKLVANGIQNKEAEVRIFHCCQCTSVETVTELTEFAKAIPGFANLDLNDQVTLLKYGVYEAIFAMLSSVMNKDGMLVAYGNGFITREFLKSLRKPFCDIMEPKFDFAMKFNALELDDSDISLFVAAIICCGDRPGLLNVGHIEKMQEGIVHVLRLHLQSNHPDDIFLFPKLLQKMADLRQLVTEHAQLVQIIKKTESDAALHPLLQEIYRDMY
Nuclear receptor subfamily 1 group I member 2 (Rattus norvegicus), sequence (Q9R1A7 whole entry, looked up): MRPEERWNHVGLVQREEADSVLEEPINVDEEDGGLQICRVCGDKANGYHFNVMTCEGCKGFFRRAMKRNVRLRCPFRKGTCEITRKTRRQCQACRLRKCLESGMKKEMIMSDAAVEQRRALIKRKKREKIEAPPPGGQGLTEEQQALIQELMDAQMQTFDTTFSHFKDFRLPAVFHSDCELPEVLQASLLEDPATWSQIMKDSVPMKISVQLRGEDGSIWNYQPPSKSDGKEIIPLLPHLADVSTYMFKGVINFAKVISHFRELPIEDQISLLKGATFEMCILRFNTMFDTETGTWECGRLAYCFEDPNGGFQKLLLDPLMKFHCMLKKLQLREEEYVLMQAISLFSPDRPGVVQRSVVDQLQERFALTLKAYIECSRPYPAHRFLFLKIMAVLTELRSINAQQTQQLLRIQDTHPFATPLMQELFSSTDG
Nuclear receptor subfamily 1 group I member 3 (Homo sapiens), sequence (Q14994 whole entry, looked up): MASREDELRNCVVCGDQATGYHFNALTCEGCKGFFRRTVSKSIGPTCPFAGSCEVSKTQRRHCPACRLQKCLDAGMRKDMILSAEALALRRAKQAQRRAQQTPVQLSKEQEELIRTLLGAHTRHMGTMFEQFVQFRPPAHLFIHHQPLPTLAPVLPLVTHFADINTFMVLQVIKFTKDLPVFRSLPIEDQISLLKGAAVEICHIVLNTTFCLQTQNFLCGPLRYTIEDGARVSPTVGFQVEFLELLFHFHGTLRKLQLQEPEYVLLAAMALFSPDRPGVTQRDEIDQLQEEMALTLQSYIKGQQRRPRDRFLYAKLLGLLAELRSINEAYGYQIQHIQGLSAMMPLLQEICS

Take `COC1=CC(=O)OC(CCc2ccccc2)C1` (centres undefined): the activation in [1] was 1.87%. The max response in test [2] was -9.22%; in test [6], -8.18%; in test [7], -7.7%; in test [19] it was 2.83%; in test [24], 3.74%. In addition, the Potency result in test [3], in [5], in [8], in test [9], in test [13] and in test [14] was “inactive” in each case. Besides, the Potency result in test [15], in test [18] and in [21] was “inactive” in each case. For the same compound, the result in [4], in [10], in test [11], in test [12], in [17] and in test [20] was inactive. Also, the result in test [22] and in test [23] was inactive. Besides, the Potency in test [16] was 14.1 µM (active).
